Only some compounds are listed: those with a hit (about 5.7% of all), similar ones and a draw of the others.
KB-3-1 cytotox = qHTS assay for MDR1-selective chemotherapeutics: Primary screen using the parental adenocarcinoma cell KB-3-1. KB-3-1 viability, CellTiter-Glo ATP luminescence, 72 h. Potency, µM (titrated, usually from 46.1 µM), most hits filed as cytotoxic. hit rate 1.4% among 400,000. AID 1347075, 2019; further: potency means the concentration at half of the fitted maximal effect; nearly all actives have a fitted effect of over 60% in size
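Luminescent ATP read-out (CellTiter-Glo) measures survival of drug-naive KB-3-1 cells after 72 h compound exposure at 37 °C. Titration series was screened from lowest to highest concentration, with DMSO vehicle plates as background controls.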
Giardia kill = Small Molecules that selectively kill Giardia lamblia: qHTS; AID 540267, 2011; activity change, % at 7.66 µM, hits read low; Giardia lamblia trophozoite viability; hit rate 0.15% among 340,000; in the data active means activity change below about -80%; inconclusive means between about -30% and that limit;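 further: parasites exposed to compound for two days anaerobically before the ATP read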
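Trophozoites 100 cells/well + cpd; 48 hrs, 37 deg C, anaerobic. ATPLite 1-Step added, 15-30 min RT, luminescence read (ATP-based viability).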
PI4K2A inh = qHTS for small molecular inhibitors of PI4K2A; Phosphatidylinositol 4-kinase type 2-alpha (Homo sapiens), Q9BTU6; purified PI4K2A, ADP-Glo luminescence, 1 h; hits give low values; activity change, negative = inhibition, % at 76.9 µM; hit rate 0.13% among 420,000; in the data active means activity change below about -50%; inconclusive means mostly about -30% to -49%;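 further: -100% = wells without enzyme as full effect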
Target sequence (Q9BTU6 whole entry, looked up): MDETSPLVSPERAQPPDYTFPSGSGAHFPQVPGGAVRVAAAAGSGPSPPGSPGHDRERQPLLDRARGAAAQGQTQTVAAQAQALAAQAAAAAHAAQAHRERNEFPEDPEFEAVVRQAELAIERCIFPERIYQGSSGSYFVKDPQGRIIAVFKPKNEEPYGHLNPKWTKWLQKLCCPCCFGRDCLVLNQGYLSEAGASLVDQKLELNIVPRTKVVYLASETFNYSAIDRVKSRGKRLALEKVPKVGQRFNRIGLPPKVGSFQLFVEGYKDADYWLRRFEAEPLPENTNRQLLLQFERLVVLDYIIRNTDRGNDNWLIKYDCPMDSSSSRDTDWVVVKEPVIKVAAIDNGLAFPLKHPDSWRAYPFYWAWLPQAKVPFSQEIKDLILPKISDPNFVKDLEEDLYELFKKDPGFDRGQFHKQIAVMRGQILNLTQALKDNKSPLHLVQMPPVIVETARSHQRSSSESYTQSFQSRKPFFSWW
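ADP-Glo luminescence measured ADP generated by PI4K2A enzyme (4 ug/mL before mixing) with 1.2 mM PI substrate (pre-mix) and 300 microM ATP (pre-mix). Tris pH7.5 buffer with MgCl2, Triton X-100; 1 h reaction at ambient temperature.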
Nrf2 block = Nrf2 qHTS screen for inhibitors. A549 ARE-Fluc reporter, luciferase luminescence, 18-24 h. hit rate 2.1% among 360,000. AID 504444, 2011. Potency, µM (top dose mostly 46 µM), for inactives: at the highest dose activity change, negative = inhibition, hits mostly inhibitors; further: potency means the concentration at half of the fitted maximal effect; nearly all actives have a fitted effect of over 60% in size
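Two sequential reads on A549 ARE_Fluc cells exposed to compound for 18-24 h: a CellTiter-Fluor fluorescence read for viability, then a luciferase luminescence read for Nrf2/ARE activity.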
A549 tox = Nrf2 qHTS screen for inhibitors: counterscreen for cytotoxicity | A549 ARE-Fluc cells, CellTiter-Fluor viability, 18-24 h | Potency, µM (series often up to 46 µM), for the others: at the top dose activity change, negative = cytotoxicity, most hits filed as inhibitors | hit rate 0.16% among 390,000 | AID 504648, 2011; further: potency means the concentration at half of the fitted maximal effect
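Cytotoxicity counterscreen: CellTiter-Fluor fluorescence was measured in A549 ARE_Fluc cells after 18-24 h of compound exposure in a concentration series. The subsequent BugLite luminescent read reports ARE-luciferase activity.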
KB-V1 MDR tox = qHTS assay for MDR1-selective chemotherapeutics: Primary screen using the drug-selected MDR subline cells KB-V1; KB-V1 MDR cells viability, CellTiter-Glo, 72 h; Potency, µM (series often up to 46.1 µM), hits mostly cytotoxic; hit rate 3.4% among 400,000; further: potency means the concentration at half of the fitted maximal effect; nearly all actives have a fitted effect of over 60% in size
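Readout: CellTiter-Glo luminescence, 10 min after addition. Cells: KB-V1 MDR subline, 72 h at 37 degrees C with compound. Analysis: corrected, normalized data fitted to concentration-effect curves.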
Numbers without * were called inactive; i = inactive; ? = inconclusive; . = no result shown. Unless noted, the call rests on the fitted dose curve; in most records, active means well fitted curve in the direction sought with a large enough effect; inconclusive means small, poorly fitted or top-dose-only effect, or another doubt; inactive means no such curve, though single readings can be large; an effect the other way counts as inactive or inconclusive. Unless noted, on the % scale 0 is the no-effect control and ±100 the full control effect.

SMILES	KB-3-1 cytotox	Giardia kill	PI4K2A inh	Nrf2 block	A549 tox	KB-V1 MDR tox
Cc1ccn2c(-c3csc(NCc4ccccc4)n3)c(C)nc2c1	?	-10	1	26µM*	?	?
CCOc1ccc(CNC(=S)N/N=C/c2ccc(OC)c(OC)c2)cc1	i	-7	6	-16%	-1%	16µM*
CCSc1nnc(-c2ccc(S(=O)(=O)NCc3cccs3)cc2)o1	i	7	2	?	-7%	21µM*
Cc1ccc(N(Cc2ccc(C(=O)NC3CCCCC3)cc2)S(C)(=O)=O)cc1C	i	-1	3	?	-2%	?
O=[N+]([O-])c1ccc(/C=N/N=C/c2ccc([N+](=O)[O-])o2)o1	?	-18	-1	?	21µM*	8.2µM*
O=c1cc(N2CCN(c3cccc(Cl)c3Cl)CC2)[nH]c(=O)n1C1CCCCC1	.	.	4	.	.	.

Screening data from PubChem BioAssay.
